Reference: paper PMC7862700, “An all-to-all approach to the identification of sequence-specific readers for epigenetic DNA modifications on cytosine”

Target: T1, ETS2 (Homo sapiens, UniProt P15036 1-469)
T1 sequence: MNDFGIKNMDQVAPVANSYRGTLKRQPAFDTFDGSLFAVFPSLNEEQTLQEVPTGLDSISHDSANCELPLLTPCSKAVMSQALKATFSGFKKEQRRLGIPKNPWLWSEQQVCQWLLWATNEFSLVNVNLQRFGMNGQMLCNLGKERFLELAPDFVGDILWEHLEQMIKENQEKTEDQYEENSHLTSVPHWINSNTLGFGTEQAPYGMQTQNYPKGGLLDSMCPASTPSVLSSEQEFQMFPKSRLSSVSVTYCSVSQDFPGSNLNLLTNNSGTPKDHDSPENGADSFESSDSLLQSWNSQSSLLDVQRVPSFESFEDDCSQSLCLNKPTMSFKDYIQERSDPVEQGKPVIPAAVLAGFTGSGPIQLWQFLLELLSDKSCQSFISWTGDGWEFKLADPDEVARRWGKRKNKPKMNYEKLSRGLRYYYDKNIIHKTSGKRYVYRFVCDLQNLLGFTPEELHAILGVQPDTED
Experiment: DAPPL (digital affinity profiling via proximity ligation, sequencing); 10 mM Tris-HCl pH 7.5, 50 mM NaCl, 1 mM DTT, 4% glycerol, room temperature, 30 min; GST-TFs on glutathione beads, 16-mer random dsDNA library, 0.1% formaldehyde crosslink after washing; high values mean tight binding
Conditions: protein: recombinant; tags: N-terminal GST; dsDNA, one strand shown
Method in brief: (§1)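 Human transcription factors were made in yeast as GST fusions, captured on glutathione beads and barcoded with DNA. With a tag-only sample included, the pool was incubated with 200 nmole of a random double-stranded 16-mer DNA library in Tris/NaCl/DTT/glycerol buffer at room temperature for 30 min, then crosslinked with 0.1% formaldehyde after washing, ligated by proximity, amplified and sequenced. For binding signal, each hexamer's read frequency for a factor is divided by its frequency for the tag-only sample.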

Row | Sequence | binding signal
1 | GTCTAC | 1.13 fold enrichment (6-mer frequency, TF over GST control)
2 | CGCCCG | 1.09 fold enrichment (6-mer frequency, TF over GST control)
3 | AAGGCA | 1.08 fold enrichment (6-mer frequency, TF over GST control)
4 | TGGTGC | 1.01 fold enrichment (6-mer frequency, TF over GST control)
5 | CATACG | 1.01 fold enrichment (6-mer frequency, TF over GST control)
6 | AAGGGT | 1.07 fold enrichment (6-mer frequency, TF over GST control)
7 | TTGCCG | 1.12 fold enrichment (6-mer frequency, TF over GST control)
8 | ACATGG | 1.14 fold enrichment (6-mer frequency, TF over GST control)
9 | ATGCCG | 1.08 fold enrichment (6-mer frequency, TF over GST control)
10 | CCGCTG | 1.06 fold enrichment (6-mer frequency, TF over GST control)
11 | ACCACC | 1.15 fold enrichment (6-mer frequency, TF over GST control)
12 | TGCCAA | 1.12 fold enrichment (6-mer frequency, TF over GST control)
13 | GTCCCA | 1.05 fold enrichment (6-mer frequency, TF over GST control)
14 | CCATGC | 1.03 fold enrichment (6-mer frequency, TF over GST control)
15 | GCTGCC | 1.08 fold enrichment (6-mer frequency, TF over GST control)
16 | TCAACA | 1.07 fold enrichment (6-mer frequency, TF over GST control)
17 | GTCTTG | 1 fold enrichment (6-mer frequency, TF over GST control)

Row | Sequence | binding signal
18 | ACCACA | 1.06 fold enrichment (6-mer frequency, TF over GST control)
19 | TGGACC | 1.04 fold enrichment (6-mer frequency, TF over GST control)
20 | GCCCAC | 1.04 fold enrichment (6-mer frequency, TF over GST control)
21 | CGGCCT | 1.06 fold enrichment (6-mer frequency, TF over GST control)
22 | GGTTTT | 1.1 fold enrichment (6-mer frequency, TF over GST control)
23 | CCACCT | 1.1 fold enrichment (6-mer frequency, TF over GST control)
24 | TTGGTC | 1.1 fold enrichment (6-mer frequency, TF over GST control)
25 | GGGTTC | 1.07 fold enrichment (6-mer frequency, TF over GST control)
26 | ACGTTG | 1.07 fold enrichment (6-mer frequency, TF over GST control)
27 | CCACAC | 1.03 fold enrichment (6-mer frequency, TF over GST control)
28 | TGGTCA | 1.13 fold enrichment (6-mer frequency, TF over GST control)
29 | AGCAAC | 1.11 fold enrichment (6-mer frequency, TF over GST control)
30 | AAAGCG | 1.04 fold enrichment (6-mer frequency, TF over GST control)
31 | ATGGTG | 1.14 fold enrichment (6-mer frequency, TF over GST control)
32 | TGCTGC | 1.15 fold enrichment (6-mer frequency, TF over GST control)
33 | CATCGC | 1.14 fold enrichment (6-mer frequency, TF over GST control)

Target: T2, SPDEF (Homo sapiens, UniProt O95238 1-335)
T2 sequence: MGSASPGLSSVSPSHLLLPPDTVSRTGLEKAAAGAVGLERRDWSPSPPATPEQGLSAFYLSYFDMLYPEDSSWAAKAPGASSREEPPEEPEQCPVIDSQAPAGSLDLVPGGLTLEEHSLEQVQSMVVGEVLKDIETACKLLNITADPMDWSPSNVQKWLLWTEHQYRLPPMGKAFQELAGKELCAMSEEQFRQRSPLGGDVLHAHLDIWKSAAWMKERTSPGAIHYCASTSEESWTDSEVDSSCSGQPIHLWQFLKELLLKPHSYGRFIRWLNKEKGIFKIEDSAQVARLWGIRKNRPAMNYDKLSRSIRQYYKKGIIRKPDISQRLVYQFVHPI
Experiment: as above
Conditions: protein: recombinant; tags: N-terminal GST; dsDNA, one strand shown
Method in brief: as §1

Row | Sequence | binding signal
34 | GTCTAC | 1.11 fold enrichment (6-mer frequency, TF over GST control)
35 | GCCCCA | 1.03 fold enrichment (6-mer frequency, TF over GST control)
36 | CGCCCG | 1.1 fold enrichment (6-mer frequency, TF over GST control)
37 | TGGTGC | 1.19 fold enrichment (6-mer frequency, TF over GST control)
38 | CATACG | 1.1 fold enrichment (6-mer frequency, TF over GST control)
39 | TTGCCG | 1.13 fold enrichment (6-mer frequency, TF over GST control)
40 | GTTGAT | 1.07 fold enrichment (6-mer frequency, TF over GST control)
41 | ATGCCG | 1.13 fold enrichment (6-mer frequency, TF over GST control)
42 | CCGCTG | 1.01 fold enrichment (6-mer frequency, TF over GST control)
43 | ACCACC | 1.17 fold enrichment (6-mer frequency, TF over GST control)
44 | TGCCAA | 1.08 fold enrichment (6-mer frequency, TF over GST control)
45 | CCATGC | 1.06 fold enrichment (6-mer frequency, TF over GST control)
46 | GCTGCC | 1.09 fold enrichment (6-mer frequency, TF over GST control)
47 | TCAACA | 1.07 fold enrichment (6-mer frequency, TF over GST control)
48 | GTCTTG | 1.05 fold enrichment (6-mer frequency, TF over GST control)
49 | TGGACC | 1.05 fold enrichment (6-mer frequency, TF over GST control)
50 | GCCCAC | 1.06 fold enrichment (6-mer frequency, TF over GST control)
51 | CGGCCT | 1.12 fold enrichment (6-mer frequency, TF over GST control)
52 | GGTTTT | 1.07 fold enrichment (6-mer frequency, TF over GST control)
53 | CCACCT | 1.19 fold enrichment (6-mer frequency, TF over GST control)
54 | TTGGTC | 1.06 fold enrichment (6-mer frequency, TF over GST control)
55 | GGGTTC | 1.14 fold enrichment (6-mer frequency, TF over GST control)
56 | ACGTTG | 1.17 fold enrichment (6-mer frequency, TF over GST control)
57 | CCACAC | 1.13 fold enrichment (6-mer frequency, TF over GST control)
58 | AGCAAC | 1.08 fold enrichment (6-mer frequency, TF over GST control)
59 | AAAGCG | 1.03 fold enrichment (6-mer frequency, TF over GST control)
60 | ATGGTG | 1.14 fold enrichment (6-mer frequency, TF over GST control)
61 | TGCTGC | 1.05 fold enrichment (6-mer frequency, TF over GST control)

Target: T3, ETV7 (Homo sapiens, UniProt Q9Y603 1-341)
T3 sequence: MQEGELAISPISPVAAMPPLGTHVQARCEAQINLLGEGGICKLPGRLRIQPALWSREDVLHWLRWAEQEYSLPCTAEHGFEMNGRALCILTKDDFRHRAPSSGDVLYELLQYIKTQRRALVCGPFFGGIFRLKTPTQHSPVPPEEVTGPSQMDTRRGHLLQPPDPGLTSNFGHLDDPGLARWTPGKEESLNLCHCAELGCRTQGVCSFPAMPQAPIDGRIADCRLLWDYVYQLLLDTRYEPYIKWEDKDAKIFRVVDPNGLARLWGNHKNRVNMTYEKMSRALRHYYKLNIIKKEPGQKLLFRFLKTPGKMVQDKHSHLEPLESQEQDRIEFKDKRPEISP
Experiment: as above
Conditions: protein: recombinant; tags: N-terminal GST; dsDNA, one strand shown
Method in brief: as §1

Row | Sequence | binding signal
62 | CGCCCG | 1.08 fold enrichment (6-mer frequency, TF over GST control)
63 | AAGGCA | 1.05 fold enrichment (6-mer frequency, TF over GST control)
64 | TGGTGC | 1.07 fold enrichment (6-mer frequency, TF over GST control)
65 | AAGGGT | 1.1 fold enrichment (6-mer frequency, TF over GST control)
66 | TTGCCG | 1.22 fold enrichment (6-mer frequency, TF over GST control)
67 | ACATGG | 1.08 fold enrichment (6-mer frequency, TF over GST control)
68 | CCGCTG | 1.16 fold enrichment (6-mer frequency, TF over GST control)
69 | TGCCAA | 1.01 fold enrichment (6-mer frequency, TF over GST control)
70 | GCGCGC | 1.05 fold enrichment (6-mer frequency, TF over GST control)
71 | GTCCCA | 1.13 fold enrichment (6-mer frequency, TF over GST control)
72 | CCGATG | 1.1 fold enrichment (6-mer frequency, TF over GST control)
73 | CCATGC | 1.1 fold enrichment (6-mer frequency, TF over GST control)
74 | GCTGCC | 1.04 fold enrichment (6-mer frequency, TF over GST control)
75 | GTCTTG | 1.19 fold enrichment (6-mer frequency, TF over GST control)
76 | TGGACC | 1.03 fold enrichment (6-mer frequency, TF over GST control)
77 | CGGCCT | 1.23 fold enrichment (6-mer frequency, TF over GST control)
78 | GGTTTT | 1.1 fold enrichment (6-mer frequency, TF over GST control)
79 | TTGGTC | 1.18 fold enrichment (6-mer frequency, TF over GST control)
80 | ACGTTG | 1.1 fold enrichment (6-mer frequency, TF over GST control)
81 | AGCAAC | 1.1 fold enrichment (6-mer frequency, TF over GST control)
82 | AAAGCG | 1.11 fold enrichment (6-mer frequency, TF over GST control)
83 | TGCTGC | 1.1 fold enrichment (6-mer frequency, TF over GST control)
84 | CATCGC | 1.11 fold enrichment (6-mer frequency, TF over GST control)

Target: T4, ELF5 (Homo sapiens, UniProt Q9UKW6-2 1-255)
T4 sequence: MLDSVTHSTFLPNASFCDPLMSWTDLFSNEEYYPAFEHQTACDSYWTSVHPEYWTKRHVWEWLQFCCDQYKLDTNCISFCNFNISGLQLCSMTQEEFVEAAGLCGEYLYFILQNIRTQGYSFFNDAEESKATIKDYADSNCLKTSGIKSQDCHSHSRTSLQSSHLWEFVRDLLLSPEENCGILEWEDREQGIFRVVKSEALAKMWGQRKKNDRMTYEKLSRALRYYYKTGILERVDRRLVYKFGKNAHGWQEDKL
Experiment: as above
Conditions: protein: recombinant; tags: N-terminal GST; dsDNA, one strand shown
Method in brief: as §1

Row | Sequence | binding signal
85 | GTCTAC | 1.08 fold enrichment (6-mer frequency, TF over GST control)
86 | CGCCCG | 1.16 fold enrichment (6-mer frequency, TF over GST control)
87 | AAGGCA | 1.05 fold enrichment (6-mer frequency, TF over GST control)
88 | TGGTGC | 1.02 fold enrichment (6-mer frequency, TF over GST control)
